ChEMBL document CHEMBL3988442, “University of Dundee, Small-Polar-MMV Screening Library” (2021)
The campaign covered roughly 53,000 compounds. About 900 (1.7%) showed an effect of 50% or more. Shown is part of a subset that was picked to be rich in strong results.

System: Mycobacterium tuberculosis
Assay: Cornell - Phenotypic assay to identify agents that inhibit growth of Mycobacterium tuberculosis
Assay type: functional
Set-up: scale not given: direction of the effect not stated beside the values
Settings: 10 mM as filed; unlikely as a test dose

| SMILES | Percent Effect [%] |
| --- | --- |
| OCCNc1nccc(-c2cn3nccc3nc2C2CCCCC2)n1 | 15.49 |
| Br.Cc1ccccc1OC1CCN(CC(=O)Nc2ccn(C)n2)CC1 | 51.43 |
| CN(C)c1ncc(NC(=O)N2CCC(CN3CCCC3)C2)cn1 (stereo not given) | -23.44 |
| Cc1cc(O)cc(C2CCCN2C(=O)c2ccncc2)n1 (stereo not given) | 3.916 |
| CCCS(=O)(=O)N1CCC(NC(=O)c2cc(CC)c(C)s2)CC1 | -14.58 |
| Cc1cn2nc(N3CCn4c(nnc4C(C)C)C3)sc2n1 | -4.534 |
| CC(C)c1cc(NC(=O)CN2CCC(N3CCNC3=O)CC2)on1 | 6.075 |
| CCCC(O)CN1CC(C)(C)CN(C(=O)c2ccccc2)CC1=O (stereo not given) | 6.323 |
| CCCN(C(=O)c1cnccn1)c1nc2c(s1)CCc1c-2cnn1C | 25.49 |
| COC(=O)C1=NOC(Cc2cc(OC)c3c(c2)OCO3)C1 (stereo not given) | 104.6 |
| Cc1nn(C)c(N(C)C)c1CNC1CCCCNC1=O (stereo not given) | 63.11 |
| CNc1ccc(C2CN(c3cc(C)nc(N)n3)CCO2)nc1 (stereo not given) | 24.16 |
| CCN(Cc1cccs1)S(=O)(=O)N(C)C(C)C | 30.52 |
| Cc1nccn1CCCn1cncc1-c1ccc2c(c1)CCCN2C.Cl | 0.2069 |
| COc1ccc(OCc2cc(C(=O)N3CCOCC3)n[nH]2)c(Cl)c1 | 19.45 |
| O=C(NCC1CCOC1)c1csc(-c2ccc(F)cc2)n1 (stereo not given) | -10.74 |
| CN(CCOc1cccc(F)c1)CC(=O)Nc1ccncc1 | 22.43 |
| c1cc(CNCC2CNc3ccnn3C2)cc(OC2CCCCC2)n1 (stereo not given) | -14.29 |
| CCn1nc(C)c(CNC(=O)c2cn(CC3CCCO3)nn2)c1C (stereo not given) | -30.41 |
| CCC(Nc1nc(C(C)C)nc2c1cnn2C)c1ccc(O)cc1 (stereo not given) | 1.347 |
| COC(=O)[C@H](CCSC)NC(=O)Cc1c(C)nn(-c2ccccc2)c1C | 83.92 |
| CCS(=O)(=O)Nc1ccn(Cc2cccc(F)c2)n1 | -38.51 |

| SMILES | Percent Effect [%] |
| --- | --- |
| CCOC(=O)C1=NOC(Cc2cc(OC)c3c(c2)OCO3)C1 (stereo not given) | 94.96 |
| Cc1cc(C2CCC2)nc(N2CCC3(CCNC(=O)CC3)CC2)n1 | 19.37 |
| Cc1cc(CC(C)Nc2nc(-c3cccnc3)nc3c2CNC3)[nH]n1 (stereo not given) | -19.02 |
| CNS(=O)(=O)CC(=O)N1CCCc2cc(Br)ccc21 | -18.99 |
| Cc1nccn1-c1ccc(C(=O)NCC(F)(F)F)nn1 | 18.88 |
| Cc1ccc(CN2C[C@H](OCCN(C)C)[C@H]3COC[C@H]32)o1.O=C(O)C(F)(F)F.O=C(O)C(F)(F)F | 19.04 |
| Cc1ccc(CN2CCc3nnc(CN4CCCC4=O)n3CC2)s1.O=C(O)C(F)(F)F | 32.68 |
| COc1cccc(N2CCC(N3C[C@@H](NC(C)=O)[C@H](C(C)C)C3)CC2)c1 | 34.03 |
| Cc1csc(CN(C)c2cc(C)nc3c(C)c(C)nn23)n1 | 39.72 |
| COc1ccc([C@@H]2CN(Cc3ccncc3)C[C@H]2c2cc[nH]n2)cc1.O=C(O)CC(O)(CC(=O)O)C(=O)O | 34.94 |
| CC(C)C(=O)NCCc1cc2nc(-c3ccncc3)ccn2n1 | -48.83 |
| Cc1cccnc1CN(C)C(C(=O)O)c1ccc(-c2ccn[nH]2)cc1 (stereo not given) | 83.57 |
| CCn1nc(C)c2nc(C)nc(NCCc3ccc(C)cc3)c21 | 87.9 |
| CCC1=N[C@@]2(CC[C@@H]3CN(CC4CC4)C[C@@H]32)C(=O)N1CC.O=C(O)C(F)(F)F | 7.399 |
| Cc1ccc(S(=O)(=O)Nc2cccnc2O)cc1C | -38.51 |
| O=C(O)c1nnn(-c2ccc(F)c(F)c2)c1-c1ccncc1 | 8.364 |
| CCCNC(=O)CCNC(=O)N1CCC(=Cc2ccccc2)CC1 | -1.003 |
| CN(Cc1nnc(C2CC2)n1C)C1CCN(Cc2ccccc2)C1 (stereo not given) | 104.3 |
| CC(C)Oc1ccccc1C1CC(=O)Nc2nc(N3CCOCC3)sc21 (stereo not given) | 106.3 |
| N#Cc1c(Cl)nsc1NCc1ccc(N2CCC(CO)CC2)cc1 | 51.2 |
| CC1CCN(c2ccnc3ccc(Br)cc23)CC1 | 84.63 |
| Cc1cc(CN(C)C2CCCN(Cc3noc(C4CC4)n3)C2)on1 (stereo not given) | 2.145 |

| SMILES | Percent Effect [%] |
| --- | --- |
| Cc1noc(NC(=O)c2ccc(C#N)cc2)n1 | 13.91 |
| CC(=O)N1CCCC1CCc1ccnc(-c2cncnc2)c1 (stereo not given) | 56.86 |
| O=C(N[C@H]1CN(c2ccncc2)C[C@@H]1C1CC1)C1CCOCC1 | 6.471 |
| Cc1cnc2n(c1=O)C(CC(=O)NCc1ccco1)CS2 (stereo not given) | 22.84 |
| CS(=O)(=O)c1snnc1C1CCN(Cc2cccc(O)c2)CC1 | -3.307 |
| CCC(C)N(Cc1cnc(OC)nc1)Cc1ccsc1 (stereo not given) | -2.85 |
| Cc1nccn1CCCn1cncc1-c1ccc2c(c1)CC(C)N2C.Cl (stereo not given) | 20.63 |
| Cc1nc(C)c(C(=O)N2CCc3nnc(C4CCCN4C)n3CC2)s1 (stereo not given) | 53.89 |
| CCS(=O)(=O)N1CCC2(CC1)CN(c1cccnc1)C(=O)CO2.O=C(O)C(F)(F)F | -1.862 |
| CC(C(=O)N1CCOCC1)N1CCN(Cc2nccn2C)CC1 (stereo not given) | -9.72 |
| O=C(NC1CCN(CC2CC2)C1)N1CCC(OC2CCCCC2)CC1 (stereo not given) | 28.71 |
| CCc1ccc(C(COC)NC(=O)c2ccc(F)c(NC(C)=O)c2)o1 (stereo not given) | -34.26 |
| Cc1noc(C)c1CCC(=O)Nc1ccn(C)n1 | -3.564 |
| CC(Cn1cncc1-c1cnn(Cc2ccccc2)c1)N1CCCCC1.Cl (stereo not given) | 58.13 |
| COc1ccc(CN2C[C@@H]3CC[C@H](C2)N(S(C)(=O)=O)C3)cc1 | -9.044 |
| COc1ccc(CN(C)[C@@H]2CN(C(=O)c3cccnc3)C[C@H]2O)cc1 | 29.94 |
| Cc1c(C(=O)N2CCN(c3ncccn3)CC2)n(C)c2ccc(Cl)cc12 | 45.95 |
| CC(C)Oc1cccc(-c2nc3c([nH]2)CCCNC3=O)c1 | -4.933 |
| COc1cccc(CN(C)C(=O)CN2CC(n3nc(C)cc3C)C2)c1 | 24.75 |
| O=C(COc1coc(CN2CCOCC2)cc1=O)c1ccc(Cl)cc1 | 4.659 |
| COCCN(C)CC(=O)N1C[C@@H](C)[C@](O)(C(C)C)C1 | 28.76 |
